Experimental data published in paper PMC7862700, “An all-to-all approach to the identification of sequence-specific readers for epigenetic DNA modifications on cytosine”.

Assays:
Experiment in all cases: DAPPL (digital affinity profiling via proximity ligation, sequencing); 10 mM Tris-HCl pH 7.5, 50 mM NaCl, 1 mM DTT, 4% glycerol, room temperature, 30 min; GST-TFs on glutathione beads, 16-mer random dsDNA library, 0.1% formaldehyde crosslink after washing; high values mean tight binding
Details in all cases: protein: recombinant; tags: N-terminal GST; dsDNA, one strand shown
[1] = biological target: T1, FLI1 (Homo sapiens, UniProt Q01543 1-452)
T1 sequence: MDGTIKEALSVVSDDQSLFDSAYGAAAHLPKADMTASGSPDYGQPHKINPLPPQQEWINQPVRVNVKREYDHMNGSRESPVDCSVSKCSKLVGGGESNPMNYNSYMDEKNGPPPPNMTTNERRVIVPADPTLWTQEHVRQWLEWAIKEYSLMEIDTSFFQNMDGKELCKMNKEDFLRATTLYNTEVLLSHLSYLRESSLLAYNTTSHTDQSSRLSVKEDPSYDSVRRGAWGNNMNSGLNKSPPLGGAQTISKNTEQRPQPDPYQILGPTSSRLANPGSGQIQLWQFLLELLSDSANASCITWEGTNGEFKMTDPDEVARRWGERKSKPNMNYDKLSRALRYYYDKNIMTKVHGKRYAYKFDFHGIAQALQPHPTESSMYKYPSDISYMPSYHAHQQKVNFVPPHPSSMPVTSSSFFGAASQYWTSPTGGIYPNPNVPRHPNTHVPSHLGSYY
Method in brief: (§1)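 Binding signal is defined as a hexamer's read frequency for one factor over its frequency for the tag-only sample. To obtain reads, GST-fused human transcription factors were expressed in yeast, captured on glutathione beads, barcoded with DNA and pooled with that sample. Pools met 200 nmole of a 16-mer random double-stranded DNA library in Tris/NaCl/DTT/glycerol buffer for 30 min at room temperature before washing, 0.1% formaldehyde crosslinking, proximity ligation (BsaI/T4 ligase, 1 h, 37 °C), PCR and Illumina NextSeq500 sequencing.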

[2] = biological target: T2, ELK1 (Homo sapiens, UniProt P19419 1-428)
T2 sequence: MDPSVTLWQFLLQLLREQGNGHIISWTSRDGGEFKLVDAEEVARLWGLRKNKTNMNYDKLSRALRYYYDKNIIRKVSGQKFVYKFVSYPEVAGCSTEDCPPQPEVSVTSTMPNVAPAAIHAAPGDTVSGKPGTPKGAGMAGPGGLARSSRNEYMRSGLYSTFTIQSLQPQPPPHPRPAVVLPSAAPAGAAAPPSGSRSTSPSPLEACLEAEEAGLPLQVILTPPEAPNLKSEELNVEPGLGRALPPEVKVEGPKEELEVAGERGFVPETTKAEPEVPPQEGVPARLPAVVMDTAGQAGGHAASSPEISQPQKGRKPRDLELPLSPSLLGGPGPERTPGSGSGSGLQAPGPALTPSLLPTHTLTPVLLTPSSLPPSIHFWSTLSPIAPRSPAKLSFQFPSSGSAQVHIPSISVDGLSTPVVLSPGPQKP
Method in brief: as §1

[3] = biological target: T3, GABPA (Homo sapiens, UniProt Q06546 1-454)
T3 sequence: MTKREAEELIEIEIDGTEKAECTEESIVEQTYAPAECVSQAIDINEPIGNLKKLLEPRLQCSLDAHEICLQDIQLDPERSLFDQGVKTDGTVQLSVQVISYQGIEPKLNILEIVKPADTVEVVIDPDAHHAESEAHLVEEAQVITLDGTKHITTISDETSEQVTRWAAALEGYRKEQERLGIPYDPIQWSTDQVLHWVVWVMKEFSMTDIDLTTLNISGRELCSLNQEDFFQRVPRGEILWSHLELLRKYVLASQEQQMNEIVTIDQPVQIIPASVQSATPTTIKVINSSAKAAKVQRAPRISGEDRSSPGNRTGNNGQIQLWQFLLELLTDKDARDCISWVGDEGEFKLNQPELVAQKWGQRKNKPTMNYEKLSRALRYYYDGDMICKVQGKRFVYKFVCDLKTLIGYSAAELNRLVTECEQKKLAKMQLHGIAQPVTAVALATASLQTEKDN
Method in brief: as §1

[4] = biological target: T4, ERG (Homo sapiens, UniProt P11308 1-479)
T4 sequence: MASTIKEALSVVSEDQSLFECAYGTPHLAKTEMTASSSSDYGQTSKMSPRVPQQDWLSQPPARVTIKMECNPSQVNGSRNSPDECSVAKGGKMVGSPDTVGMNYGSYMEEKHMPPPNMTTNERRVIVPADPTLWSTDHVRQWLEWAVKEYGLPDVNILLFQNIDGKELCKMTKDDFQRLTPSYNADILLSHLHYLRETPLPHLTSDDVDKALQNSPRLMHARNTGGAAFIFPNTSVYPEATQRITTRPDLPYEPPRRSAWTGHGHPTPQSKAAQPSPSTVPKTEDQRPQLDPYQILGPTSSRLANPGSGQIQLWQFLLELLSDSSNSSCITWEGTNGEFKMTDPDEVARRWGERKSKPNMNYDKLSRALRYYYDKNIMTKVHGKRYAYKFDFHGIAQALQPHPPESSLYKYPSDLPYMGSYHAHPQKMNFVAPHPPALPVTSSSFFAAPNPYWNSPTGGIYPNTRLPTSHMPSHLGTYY
Method in brief: as §1

[5] = biological target: ELF1 (Homo sapiens, UniProt P32519 1-619)
Sequence of ELF1 (P32519 whole entry): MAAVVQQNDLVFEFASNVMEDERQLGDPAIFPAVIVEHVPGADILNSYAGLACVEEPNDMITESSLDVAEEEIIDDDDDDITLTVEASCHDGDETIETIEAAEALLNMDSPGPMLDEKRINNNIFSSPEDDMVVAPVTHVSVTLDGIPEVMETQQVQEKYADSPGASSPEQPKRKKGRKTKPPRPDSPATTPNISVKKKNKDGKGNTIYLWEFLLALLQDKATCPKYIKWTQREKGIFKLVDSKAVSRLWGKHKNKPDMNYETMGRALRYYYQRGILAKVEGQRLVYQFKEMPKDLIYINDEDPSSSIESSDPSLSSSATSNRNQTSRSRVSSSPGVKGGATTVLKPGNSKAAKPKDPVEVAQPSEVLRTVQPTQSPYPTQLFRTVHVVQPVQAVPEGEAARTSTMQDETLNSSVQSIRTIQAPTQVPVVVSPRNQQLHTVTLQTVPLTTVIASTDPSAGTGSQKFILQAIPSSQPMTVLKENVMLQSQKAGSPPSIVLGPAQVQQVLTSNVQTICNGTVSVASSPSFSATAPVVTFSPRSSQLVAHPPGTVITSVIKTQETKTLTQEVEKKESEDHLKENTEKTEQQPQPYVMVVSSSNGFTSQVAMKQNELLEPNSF
Method in brief: as §1

[6] = biological target: T5, EHF (Homo sapiens, UniProt Q9NZC4 1-300)
T5 sequence: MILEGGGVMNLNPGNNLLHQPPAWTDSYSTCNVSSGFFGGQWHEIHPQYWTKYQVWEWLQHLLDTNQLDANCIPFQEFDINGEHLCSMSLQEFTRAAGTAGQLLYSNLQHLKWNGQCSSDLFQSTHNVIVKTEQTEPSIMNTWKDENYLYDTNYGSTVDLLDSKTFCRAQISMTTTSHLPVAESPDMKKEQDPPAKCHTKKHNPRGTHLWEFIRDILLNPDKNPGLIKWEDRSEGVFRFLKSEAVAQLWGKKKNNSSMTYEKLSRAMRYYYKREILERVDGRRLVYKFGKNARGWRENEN
Method in brief: as §1

[7] = biological target: SPI1 (Homo sapiens, UniProt P17947 1-270)
Method in brief: as §1

[8] = biological target: SPIB (Homo sapiens, UniProt Q01892 1-262)
Sequence of SPIB (Q01892 whole entry): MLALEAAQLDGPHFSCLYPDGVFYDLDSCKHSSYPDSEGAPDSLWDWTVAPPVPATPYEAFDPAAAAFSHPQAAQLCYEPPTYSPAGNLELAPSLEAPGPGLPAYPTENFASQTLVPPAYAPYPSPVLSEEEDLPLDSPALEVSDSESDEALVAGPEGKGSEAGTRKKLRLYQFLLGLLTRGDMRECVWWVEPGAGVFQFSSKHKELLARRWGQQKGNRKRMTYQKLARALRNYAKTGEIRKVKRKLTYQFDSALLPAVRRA
Method in brief: as §1

[9] = biological target: T6, ELK3 (Homo sapiens, UniProt P41970 1-407)
T6 sequence: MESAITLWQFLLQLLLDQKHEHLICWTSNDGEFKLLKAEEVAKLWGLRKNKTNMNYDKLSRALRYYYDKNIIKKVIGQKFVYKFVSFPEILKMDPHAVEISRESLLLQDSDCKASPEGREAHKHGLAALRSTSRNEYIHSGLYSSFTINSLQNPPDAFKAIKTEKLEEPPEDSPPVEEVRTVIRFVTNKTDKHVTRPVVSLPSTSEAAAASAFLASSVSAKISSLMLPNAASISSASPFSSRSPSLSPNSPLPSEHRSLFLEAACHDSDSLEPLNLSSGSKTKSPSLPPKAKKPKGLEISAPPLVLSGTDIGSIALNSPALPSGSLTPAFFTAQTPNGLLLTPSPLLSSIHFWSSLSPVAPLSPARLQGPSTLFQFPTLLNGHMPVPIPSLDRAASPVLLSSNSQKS
Method in brief: as §1

Sequence: ACTACT
- binding signal [1]: 1.28 fold enrichment (6-mer frequency, TF over GST control)
- binding signal [2]: 1.25 fold enrichment (6-mer frequency, TF over GST control)
- binding signal [3]: 1.28 fold enrichment (6-mer frequency, TF over GST control)
- binding signal [4]: 1.28 fold enrichment (6-mer frequency, TF over GST control)
- binding signal [5]: 1.32 fold enrichment (6-mer frequency, TF over GST control)
- binding signal [6]: 1.34 fold enrichment (6-mer frequency, TF over GST control)
- binding signal [7]: 1.29 fold enrichment (6-mer frequency, TF over GST control)
- binding signal [8]: 1.34 fold enrichment (6-mer frequency, TF over GST control)
- binding signal [9]: 1.31 fold enrichment (6-mer frequency, TF over GST control)

Sequence: TTTCAG
- binding signal [1]: 1.36 fold enrichment (6-mer frequency, TF over GST control)
- binding signal [2]: 1.19 fold enrichment (6-mer frequency, TF over GST control)
- binding signal [3]: 1.34 fold enrichment (6-mer frequency, TF over GST control)
- binding signal [4]: 1.3 fold enrichment (6-mer frequency, TF over GST control)
- binding signal [5]: 1.31 fold enrichment (6-mer frequency, TF over GST control)
- binding signal [6]: 1.34 fold enrichment (6-mer frequency, TF over GST control)
- binding signal [7]: 1.35 fold enrichment (6-mer frequency, TF over GST control)
- binding signal [8]: 1.24 fold enrichment (6-mer frequency, TF over GST control)
- binding signal [9]: 1.23 fold enrichment (6-mer frequency, TF over GST control)

Sequence: ATTTTA
- binding signal [1]: 1.32 fold enrichment (6-mer frequency, TF over GST control)
- binding signal [2]: 1.16 fold enrichment (6-mer frequency, TF over GST control)
- binding signal [3]: 1.3 fold enrichment (6-mer frequency, TF over GST control)
- binding signal [4]: 1.29 fold enrichment (6-mer frequency, TF over GST control)
- binding signal [5]: 1.29 fold enrichment (6-mer frequency, TF over GST control)
- binding signal [6]: 1.32 fold enrichment (6-mer frequency, TF over GST control)
- binding signal [7]: 1.34 fold enrichment (6-mer frequency, TF over GST control)
- binding signal [8]: 1.35 fold enrichment (6-mer frequency, TF over GST control)
- binding signal [9]: 1.31 fold enrichment (6-mer frequency, TF over GST control)

Sequence: AATGGC
- binding signal [1]: 1.32 fold enrichment (6-mer frequency, TF over GST control)
- binding signal [2]: 1.33 fold enrichment (6-mer frequency, TF over GST control)
- binding signal [3]: 1.37 fold enrichment (6-mer frequency, TF over GST control)
- binding signal [4]: 1.43 fold enrichment (6-mer frequency, TF over GST control)
- binding signal [5]: 1.39 fold enrichment (6-mer frequency, TF over GST control)
- binding signal [6]: 1.5 fold enrichment (6-mer frequency, TF over GST control)
- binding signal [7]: 1.39 fold enrichment (6-mer frequency, TF over GST control)
- binding signal [8]: 1.37 fold enrichment (6-mer frequency, TF over GST control)
- binding signal [9]: 1.26 fold enrichment (6-mer frequency, TF over GST control)

Sequence: GCTGAT
- binding signal [1]: 1.11 fold enrichment (6-mer frequency, TF over GST control)
- binding signal [2]: 1.1 fold enrichment (6-mer frequency, TF over GST control)
- binding signal [3]: 1.18 fold enrichment (6-mer frequency, TF over GST control)
- binding signal [4]: 1.1 fold enrichment (6-mer frequency, TF over GST control)
- binding signal [5]: 1.22 fold enrichment (6-mer frequency, TF over GST control)
- binding signal [6]: 1.33 fold enrichment (6-mer frequency, TF over GST control)
- binding signal [7]: 1.08 fold enrichment (6-mer frequency, TF over GST control)
- binding signal [8]: 1.11 fold enrichment (6-mer frequency, TF over GST control)
- binding signal [9]: 1.33 fold enrichment (6-mer frequency, TF over GST control)

Sequence: GTGCTT
- binding signal [1]: 1.21 fold enrichment (6-mer frequency, TF over GST control)
- binding signal [2]: 1.36 fold enrichment (6-mer frequency, TF over GST control)
- binding signal [3]: 1.3 fold enrichment (6-mer frequency, TF over GST control)
- binding signal [4]: 1.38 fold enrichment (6-mer frequency, TF over GST control)
- binding signal [5]: 1.2 fold enrichment (6-mer frequency, TF over GST control)
- binding signal [6]: 1.24 fold enrichment (6-mer frequency, TF over GST control)
- binding signal [7]: 1.33 fold enrichment (6-mer frequency, TF over GST control)
- binding signal [8]: 1.24 fold enrichment (6-mer frequency, TF over GST control)
- binding signal [9]: 1.4 fold enrichment (6-mer frequency, TF over GST control)

Sequence: TGCTAT
- binding signal [1]: 1.42 fold enrichment (6-mer frequency, TF over GST control)
- binding signal [2]: 1.36 fold enrichment (6-mer frequency, TF over GST control)
- binding signal [3]: 1.47 fold enrichment (6-mer frequency, TF over GST control)
- binding signal [4]: 1.41 fold enrichment (6-mer frequency, TF over GST control)
- binding signal [5]: 1.46 fold enrichment (6-mer frequency, TF over GST control)
- binding signal [6]: 1.49 fold enrichment (6-mer frequency, TF over GST control)
- binding signal [7]: 1.33 fold enrichment (6-mer frequency, TF over GST control)
- binding signal [8]: 1.47 fold enrichment (6-mer frequency, TF over GST control)
- binding signal [9]: 1.63 fold enrichment (6-mer frequency, TF over GST control)
